In ChEMBL document CHEMBL4513149, “CO-ADD screening of MMV (CH) - MMV compounds” (2021):
Measured potencies and affinities stand elsewhere.

system: Staphylococcus aureus; conditions: Concentration 20 uM; ASSAY_TEST Inhibition of Bacterial Growth; detection method Absorption (OD600); MEDIA CAMHB; plate type 384well; NBS; CORNING #3640; time 18 hr

| Compound | Inhibition |
| --- | --- |
| Nc1ncnc2c1c(-c1cnc3ccccc3c1)nn2CC1CCNCC1 | 3.94% |
| Cc1ccc2nc(C)c(-c3ccn(Cc4ccccc4)n3)n2c1 | 13.47% |
| Cc1cc(C)cc(COc2ccc3c(C)c(CCC(=O)O)c(=O)oc3c2C)c1 | 19.34% |
| Cc1nn(C)cc1C(C)Nc1nncc(-c2ccc(C(F)(F)F)cc2)n1 (stereo unspecified) | 2.57% |
| O=C(Nc1ccc(F)c(-c2nc3cc(-c4ccccc4)cnc3[nH]2)c1)N1CCCC1 | 13.16% |
| COc1ccc(N(CCc2cccc(C)n2)C(=O)C2CCCCC2)cc1 | 4% |
| CC(C)=CCC/C(C)=C\CNCCNC1C2CC3CC(C2)CC1C3 (stereo unspecified) | 37.58% |
| Cc1ccc2[nH]c3c(NCCN(C)C)ncnc3c2c1 | 20.13% |
| c1ccc(Oc2ccc(-c3cc(CN4CCOCC4)[nH]n3)cc2)cc1 | 15.12% |
| CNC(=O)c1cc(S(=O)(=O)N2CCN(c3ccccn3)CC2)cs1 | 7.99% |
| CN1CCN(c2cc(-c3ccc(F)cc3)nc(-c3ccncc3)n2)CC1 | 17.93% |
| CCOC(=O)c1c(NC(=O)c2c(F)c(F)c(F)c(F)c2F)sc(C(N)=O)c1C | 12.42% |
| Cc1ccc(S(=O)(=O)n2cc(-c3ccnc(N)c3)c3cc(Br)cnc32)cc1 | 9.7% |
| CCCn1nnc(NC(=O)COc2ccc(C3CCCCC3)cc2)n1 | 2.73% |
| COc1ccc(C(=N)N)cc1-c1cn(-c2ccc(C(=N)N)cc2)nn1.Cl.Cl | 4.09% |
| CCC(=O)Nc1ccccc1C(=O)Nc1ccccn1 | 18.51% |
| CC(C)(C)C(=O)N(CCCCCCN1C[C@H](O)[C@@H](O)[C@H](O)[C@H]1CO)C1CCCCCC1 | -1.36% |
| Cl.NCC(c1cccs1)S(=O)(=O)c1ccccc1 (stereo unspecified) | 11.05% |

| Compound | Inhibition |
| --- | --- |
| O=C(NCc1ccoc1)N1CCN(Cc2ccc3c(c2)OCO3)CC1 | 17.61% |
| Clc1ccc(CCNc2cc(-c3ccccc3)nc3ncnn23)cc1 | 16.06% |
| C[C@H](c1ccc2c(c1)CCCC2)N(C)c1ncc2c(N)nc(N)nc2n1 | 64.04% |
| O=C(NCCc1ccn(-c2ccccc2)n1)C1CCCCC1 | 6.55% |
| CCCS(=O)(=O)N1CCC(CO)(Cc2ccccc2C(F)(F)F)CC1 | 8.25% |
| CC(C)n1ncc2c(C(=O)NCC(c3cccs3)N3CCOCC3)cc(-c3ccccc3)nc21 (stereo unspecified) | 11.85% |
| Cc1cc(C)c2cc(C(=O)NC3CCCCCCC3)[nH]c2c1 | 16.44% |
| Cc1ccc(-c2nc(CN(Cc3ccccn3)C(C)C)cs2)o1 | 63.05% |
| COc1ccc(-c2cnc3ccc(NCc4ccc(S(N)(=O)=O)cc4)nn23)cn1 | 19.01% |
| Cc1ccc2nc(Cl)c(CNCc3cccs3)cc2c1 | 2.71% |
| c1ccc(Oc2ccc(-c3cncc(-c4ccc5[nH]ccc5c4)n3)cc2)cc1 | 11.46% |
| CNc1cc(C)nc(C2CN(C(=O)c3n[nH]c4ccccc34)CCO2)c1 (stereo unspecified) | 17.74% |
| COc1cc(OC)cc(C(=O)NCC2Cc3cc(Cl)cc(-c4ccncc4)c3O2)c1 (stereo unspecified) | 16.01% |
| O=C(NCc1ccco1)N1CCN(Cc2ccc(Cl)s2)CC1 | 6.8% |
| CCOC(=O)c1noc(N)c1-c1ccccc1 | 31.41% |
| O=C(Nc1nc(-c2ccccn2)cs1)c1cncn1-c1ccccc1 | 8.38% |
| COc1cccc(OC)c1C(=O)Nc1ccc(Cl)c(-c2nc3ccccc3s2)c1 | 3.55% |
| Cc1cc(O)nc(-n2nc(C)cc2C)n1 | 9.17% |
